Records with an inconclusive call do not appear. A call without a number means that no potency is given here. Calls of active or inactive are those of the source. The call rests on the fitted dose curve.
assay: p53 small molecule agonists, cell-based qHTS assay with rat liver microsomes (AID 1963578); conditions: HCT-116 p53RE-bla, beta-lactamase ratio, 16 h; series mostly up to 66 µM; activation: at the top concentration
Text: U.S. Tox21 Program National Center for Advancing Translational Sciences [NCATS] Division of Preclinical Innovation [DPI] U.S. Environmental Protection Agency [EPA] National Institutes of Environmental Health Sciences [NIEHS] National Toxicology Program [NTP] U.S. Food and Drug Administration [FDA] Tox21 Assay Overview: p53, a tumor suppressor protein, is activated following cellular insult, including DNA damage and other cellular stresses. The activation of p53 regulates cell fate by inducing DNA repair, cell cycle arrest, apoptosis, or cellular senescence. The activation of p53, therefore, is a good indicator of DNA damage and other cellular stresses. […] The activation of the reporter gene under culture conditions can be detected by fluorescence intensity. This cell line was used to screen the Tox21 10K compound library in the condition of presence of rat liver microsomes and to identify agonists that activate the p53 signaling pathway after in vitro metabolic activation (Ooka et al., Archive of Toxicology 96:1975-1987, 2022).
Tox21 Assay Protocol Summary: The p53RE-bla cells were dispensed at 4,000cells/3ul/well in 1536-well black-clear bottom plates. After the assay plates were incubated at 37 C, 5% CO2 incubator for 5 hours, 23 nL of compounds dissolved in DMSO, positive controls or DMSO only was transferred to the assay plate. Following compound addition, 3 uL of rat liver microsomes (Molecular Toxicology, Boone, NC) at final concentration of 0.5 mg/mL and 1uL of Beta-Nicotinamide adenine dinucleotide 2-phosphate (NADPH) at final concentration of 0.5 mg/mL were transferred to the assay plate. The plates were incubated at 37 C for 16 hours. 1 uL of LiveBLAzer detection mixture was added to each well and the plates were incubated at room temperature in the dark for 2 h.

SMILES	Potency	activation
CCOC(=O)NNc1nncc2ccccc12	inactive	–
CCCCCCCCC	inactive	–
COc1cc([C@H]2Oc3cc([C@H]4Oc5cc(O)cc(O)c5C(=O)[C@@H]4O)ccc3O[C@@H]2CO)ccc1O	inactive	–
Cc1cccc2n[nH]nc12	–	-1.21% (inactive)
CCCCOC(=O)CC(CC(=O)OCCCC)(OC(C)=O)C(=O)OCCCC	inactive	–
Cc1ccc(C(C)C)c(O)c1	inactive	–
CC1=NN(c2ccccc2)C(=O)C1	inactive	–
CCc1cccc2c3c([nH]c12)C(CC)(CC(=O)O)OCC3 (stereo not given)	inactive	–
CC1(C)S[C@@H]2[C@H](NC(=O)[C@H](N)c3ccccc3)C(=O)N2[C@H]1C(=O)O	inactive	–
COc1ccc(C(Cl)=C(c2ccc(OC)cc2)c2ccc(OC)cc2)cc1	inactive	–
Oc1c(Cl)cc(Cl)c(Cl)c1Cc1c(O)c(Cl)cc(Cl)c1Cl	inactive	–
CCCCCC(N)=O	inactive	–
Clc1ccc(Cl)c(Cl)c1Cl	inactive	–
Cc1ccc(S(=O)(=O)N=C=O)cc1	inactive	–
OC(CCl)CCl	–	-1.84% (inactive)
C=CCOC(=O)c1ccccc1C(=O)OCC=C	inactive	–
[Na+]	inactive	–
CCc1ccc(O)cc1	inactive	–
O=S(=O)(O)c1ccc(O)cc1	inactive	–
CCCCCCCCCCCCCCCC(=O)O	inactive	–

SMILES	Potency	activation
c1ccc(Oc2ccccc2)cc1	inactive	–
CCCCCCc1ccc(O)cc1O	inactive	–
Nc1ncn([C@@H]2O[C@H](CO)[C@@H](O)[C@H]2O)c(=O)n1	inactive	–
CCCCCCC=O	inactive	–
CCCC[P+](CCCC)(CCCC)CCCC	inactive	–
CC/C(=C(\c1ccccc1)c1ccc(OCCN(C)C)cc1)c1ccccc1	inactive	–
O=S(=O)(O)c1ccc2cc(O)ccc2c1	inactive	–
CC(=O)Nc1ccc(C(=O)CCl)cc1	inactive	–
CC1COC(=O)O1 (stereo not given)	inactive	–
CCCCCNCCCCC	–	-0.886% (inactive)
CCCCCCCCOc1ccc(C(=O)c2ccccc2)c(O)c1	inactive	–
COC(=O)/C=C\C(=O)OC	inactive	–
CC(=O)c1ccccn1	inactive	–
Nc1ccn([C@H]2CC[C@@H](CO)O2)c(=O)n1	inactive	–
O=C(O)C1=NN(c2ccc(S(=O)(=O)O)cc2)C(=O)C1	inactive	–
Oc1c(Cl)cc(Cl)cc1Sc1cc(Cl)cc(Cl)c1O	inactive	–
CCCCCCCCCCCCCC[N+](C)(C)Cc1ccccc1	inactive	–
O=S1(=O)CCCO1	inactive	–
CC(C)(Oc1ccc(C2CC2(Cl)Cl)cc1)C(=O)O (stereo not given)	inactive	–
O=C1OC2(c3ccccc31)c1cc(I)c(O)c(I)c1Oc1c2cc(I)c(O)c1I	inactive	–

— PubChem BioAssay (Tox21)
